Source: PubChem BioAssay AID686915 (National Center for Advancing Translational Sciences (NCATS), 2013)
Several values for one entry are separate records, joined by “and”; a condition that tells them apart may be missing. Equal values may be shown once. Results filed as inconclusive are left out. Where a call stands in place of a potency, no number is given. Activity calls are given as the source filed them. Calls come from the whole dose curve; as a rule, active = well fitted inhibition curve with a large enough effect; inconclusive = small, poorly fitted or top-dose-only effect; inactive = no such curve, though single readings can be large or run the other way.

Test: qHTS screen for inhibitors of ELG1-dependent DNA repair in human embryonic kidney (HEK293T) cells expressing luciferase-tagged ELG1: MMS Stimulated Assay for probe SAR
Settings: HEK293T ELG1-luciferase reporter, 16 h; series mostly up to 46.1 µM
Text: Cancer cells divide rapidly compared to normal cells in the body. During cell division, cancer cells need to duplicate their genome by DNA replication. The failure of genome duplication leads to cancer cells' death. Therefore, inhibitors of DNA replication could specifically kill cancer cells. Based on this concept, many chemotherapeutic agents were developed and have been used to treat cancer patients. However, there are a limited number of agents available in the clinical setting, and some of those that do exist have low efficacy and severe side effects. Therefore, if we can find the compounds that effectively block DNA replication either by directly damaging DNA or by inhibiting other cellular mechanisms, the options for cancer treatment will be broadened. With this in mind, we developed a quantitative high-throughput ELG1-luciferase reporter gene assay. Small molecules that specifically block ELG1 function in response to DNA damage can be identified by monitoring the suppression of luciferase activity. Since ELG1 defines a pathway for repairing DNA damage, agents blocking ELG1 function can be used to sensitize cancer cells to chemotherapeutic agents whose mechanism of action involves the induction of DNA damage. NIH Molecular Libraries Probe Production Network [MLPCN] NIH Chemical Genomics Center [NCGC] MLPCN Grant: R03 MH092164 Assay Provider: Kyungjae Myung, NHGRI, NIH
ELG1-luc HEK293T cells will be seeded in 1536-well plates at a density of 2,000 cells / well. Approximately 5 hours after plating, compounds will be added to the plate by pin tool transfer and MMS will be added by FRD dispenser (final concentration of MMS = 10 µM). 16 hours following the addition of the compounds, luciferase activity will be measured using Amplight reagent.

SMILES	Potency
Nc1cc(-c2nc(Nc3ccc(F)c(F)c3)c3ccccc3n2)ccn1	inactive
Fc1cccc(-c2ccc(Nc3nc(-c4ccncc4)nc4ccccc34)cc2F)c1	inactive
Fc1cc(Nc2nc(-c3ccncc3)nc3ccccc23)ccc1-c1cc(F)c(F)c(F)c1	inactive
COc1cc(Nc2nc(-c3ccncc3)nc3ccccc23)ccc1NS(C)(=O)=O	inactive
CSc1ccccc1-c1ccc(Nc2nc(-c3ccncc3)nc3ccccc23)cc1F	18.7 µM (active)
Fc1ccc(Nc2nc(-c3ccnc(C(F)(F)F)c3)nc3ccccc23)cc1F	18.7 µM (active)
COc1ccc(Nc2nc(-c3ccncc3)nc3ccccc23)cc1F	inactive
Cc1nc2ccc(Nc3nc(-c4ccncc4)nc4ccccc34)cc2s1	inactive
O=c1cc(-c2nc(Nc3ccc(F)c(F)c3)c3ccccc3n2)cc[nH]1	inactive
CCOC(=O)c1ccc2c(c1)c(C(C)=O)c(C)n2-c1ccc(OC)cc1	inactive
Fc1cc(Nc2nc(-c3ccncc3)nc3ccccc23)ccc1OCC(F)(F)F	inactive
COc1cc(Nc2nc(-c3ccncc3)nc3ccccc23)ccc1N1CCN(C)CC1	inactive
Fc1cc(Nc2nc(-c3ccncc3)nc3ccccc23)ccc1-c1ccncc1	inactive
c1ccc2c(Nc3ccn[nH]3)nc(-c3ccncc3)nc2c1	4.69 µM (active)
Fc1cc(Nc2nc(-c3ccncc3)nc3ccccc23)ccc1C(F)(F)F	8.33 µM (active) and 13.2 µM (active)
COc1cc(Nc2nc(-c3ccncc3)nc3ccccc23)ccc1F	23.5 µM (active) and 20.9 µM (active)
N#Cc1cnccc1-c1nc(Nc2ccc(F)c(F)c2)c2ccccc2n1	5.26 µM (active)
COc1ccc(-c2nc(Nc3ccc(F)c(F)c3)c3ccccc3n2)cc1	inactive
Fc1cc(Nc2nc(-c3ccncc3)nc3ccccc23)ccc1N1CCCCC1	18.7 µM (active)
Fc1cc(Nc2nc(-c3ccncc3)nc3ccccc23)ccc1-c1cccc(OC(F)F)c1	inactive

SMILES	Potency
Fc1ccc(Nc2nc(-c3ccncc3Cl)nc3ccccc23)cc1F	inactive
Fc1cc(Nc2nc(-c3ccncc3)nc3ccccc23)ccc1-c1cccc(C(F)(F)F)c1	18.7 µM (active)
COc1nccc(-c2nc(Nc3ccc(F)c(F)c3)c3ccccc3n2)c1Cl	inactive
N#Cc1cc(-c2nc(Nc3ccc(F)c(F)c3)c3ccccc3n2)ccn1	inactive
CN1CCN(c2ccc(Nc3nc(-c4ccncc4)nc4ccccc34)cc2F)CC1	inactive
Fc1cc(Nc2nc(-c3ccncc3)nc3ccccc23)ccc1-c1ccc(F)c(F)c1F	inactive
Cc1noc(C)c1-c1ccc(Nc2nc(-c3ccncc3)nc3ccccc23)cc1F	18.7 µM (active)
Fc1ccc(Nc2nc(-c3ccnc(N4CCCCC4)c3)nc3ccccc23)cc1F	inactive
Fc1cc(Nc2nc(-c3ccncc3)nc3ccccc23)ccc1-c1cccc(OC(F)(F)F)c1	23.5 µM (active)
Cc1cc(-c2nc(Nc3ccc(F)c(F)c3)c3ccccc3n2)cc(C)n1	inactive
Fc1cc(Nc2nc(-c3ccncc3)nc3ccccc23)ccc1-c1cccnc1	inactive
Fc1cc(Nc2nc(-c3ccncc3)nc3ccccc23)ccc1-c1cncnc1	inactive
Fc1cc(-c2nc(Nc3ccc(F)c(F)c3)c3ccccc3n2)ccn1	inactive
Fc1ccc(Nc2nc(-c3ccncc3)nc3ccccc23)cc1F	inactive
Cc1cc(-c2nc(Nc3ccc(F)c(F)c3)c3ccccc3n2)ccn1	inactive
Fc1ccccc1-c1ccc(Nc2nc(-c3ccncc3)nc3ccccc23)cc1F	16.6 µM (active)
Fc1cc(Nc2nc(-c3ccncc3)nc3ccccc23)ccc1-n1cncn1	inactive
Fc1cc(Nc2nc(-c3ccncc3)nc3ccccc23)ccc1-c1cn[nH]c1	inactive
COc1ccc(-n2c(C)c(C(C)=O)c3ccccc32)cc1	7.43 µM (active) and 6.62 µM (active)
Fc1ccc(-c2nc(-c3ccncc3)nc3ccccc23)cc1F	inactive
